This note sets out measurements from PubChem BioAssay (NCI).

The panel holds about 83,000 compounds, 20% with a hit somewhere; the sample as a whole holds those more often.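 Cells were grown in 96-well plates and exposed to the test compound at a single concentration for 48 hours; results are reported as percent growth, with values below 10 considered active.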 A number with no mark means an inactive call. Activity calls are given as the source filed them.

This assay deals with ACHN renal. The assay is described as follows: NCI-60 one-dose screen, 48 h (100 = growth as untreated, 0 = no growth, -100 = all killed). Particulars: 10 µM unless noted. As for the experimental part:
Growth inhibition of the ACHN human tumor cell line is measured as a screen for anti-cancer activity. Cells are grown in 96 well plates and exposed to the test compound for 48 hours. Compounds are tested at a single concentration, which is 10^-5 M for most compounds. The reported endpoint is percent growth (GI% or GIPRCNT), where numbers from 0 - 100% represent growth inhibition, and numbers from -100% - 0 represent cell death. For example, a value of 40 represents 60% growth inhibition. A value of 0 means no net growth occurred over the course of the experiment. A value of -40 indicates 40% of cells at the beginning of the experiment died by the end of the experiment. A value of -100 means all cells are dead at the end of the experiment.
NCI-60 Human Tumor Cell Lines Screen was performed using the standard one-dose NCI protocol, which is described in more detail at https://dtp.cancer.gov/discovery_development/nci-60/default.htm.
Compounds with GIPRCNT values below 10 were considered active. Activity score was based on GIPRCNT using the following formula: […]
Score is 0 for GIPRCNT values of 100 or above, 50 for GIPRCNT values of 0, and 100 for GIPRCNT values of -100.
As to `C[C@]12CCC(=O)C=C1CC[C@H]1[C@@H]3C[C@@H](O)[C@](O)(C(=O)CO)[C@@]3(C)C[C@H](O)[C@@]12F`, the growth was 104%. On to `COc1cnc2c(c1)C(=O)c1c-2n(CCCN2CCCC2)c(=O)c2cc(F)ccc12`, for which the growth was -67.7% (active). Turning to `O=C(Nc1nc2ccc(OC(F)(F)F)cc2s1)c1ccc(F)cc1`, the growth is 7.56% (active). Under `O=C(COc1ccc(/C=C2\Cc3ccccc3C2=O)cc1)c1ccc(Cl)cc1` stands 107%; under `O=C(Nc1ccc(Cl)cc1)Nc1ccccc1CNc1nc(Nc2ccc(OCCN3CCCC3)cc2)ncc1Cl`, -54.4% (active).

Consider `CC(=O)Nc1cc(C(c2ccccc2)c2ccccc2)cc(C(c2ccccc2)c2ccccc2)c1C`, for which the growth was 51.1%. As for `O=C(Oc1cccc2ccccc12)c1ccccc1C(=O)c1ccccc1`, the growth was 95.5%. With `CNCCCn1c2c(c3ccc(F)cc3c1=O)C(=O)c1cc(OC)cnc1-2`, the growth is -57.2% (active).

`COc1cc(NC(=O)NCc2ccco2)ccc1-c1ccc(NC(=O)NCc2ccco2)cc1OC`: the growth was 60.2%. As to `CCOc1cc(/C=C/C(=O)C(C(=O)/C=C/c2ccc(OC(=O)CNc3nc4ccccc4[nH]3)c(OCC)c2)C(=O)CNc2nc3ccccc3[nH]2)ccc1OC(=O)CNc1nc2ccccc2[nH]1`, the growth was -45.6% (active). Consider `COc1ccc2[nH]c(=O)c(CNc3ccc(Nc4nccc(-c5ccc(Cl)cc5)n4)cc3)cc2c1`, for which the growth was 90.1%. The same measure for `CCOC(=O)/C=C1/SC(=Nc2ccc(C#N)cc2)N(Cc2ccco2)C1=O`: -78.6% (active). The same measure for `COc1ccccc1-n1c(-c2ccc(O)cc2C)cn2c3c(=O)[nH]c(=O)n(C)c3nc12`: 74%; for `COc1cc(C2CC(c3ccc(C)cc3)=NN2C=O)ccc1OCCN(C)C` (stereo not given): 100%.

For `c1ccc(-c2n(Cc3ccc4ccccc4c3)cc[n+]2Cc2ccc3ccccc3c2)cc1`, the growth is 13.3%. Under `Nc1c(C(=O)Nc2cccc(Cl)c2)sc2nc3c(cc12)C(O)CCC3` (stereo not given) stands 43.3%. Turning to `CC12CCC3C(=CCc4cc(O)ccc43)C1CCC2=O` (stereo not given), the growth was 93.1%.

Regarding `O=C(O)CCC(=O)OC[C@@H](NC(=O)C(Cl)Cl)[C@H](O)c1ccc([N+](=O)[O-])cc1`, the growth was 88.1%. On to `CC(=O)N1N=C(c2ccc(Nc3nc(NCCO)nc(NCCO)n3)cc2)CC1c1ccc(Cl)cc1` (stereo not given), for which the growth was 96.4%. `Clc1ccc2c(c1)C(Br)c1cc(Cl)cc(Cl)c1-2` (stereo not given): the growth is 99.1%. As for `O=CN1N=C(c2ccc(Nc3ccnc4cc(Cl)ccc34)cc2)CC1c1ccc(Cl)cc1` (stereo not given), the growth was 27.9%. The same measure for `CN(C)CCC(=O)Nc1ccc(-n2cc(-c3cccc(NC(=S)Nc4cccc(-c5cn(-c6ccc(NC(=O)CCN(C)C)cc6)nn5)c4)c3)nn2)cc1`: 117%. Under `Cc1ccc(C(NC(=O)c2ccccc2)c2ccc3cccnc3c2O)cc1` (stereo not given) stands 8.26% (active); under `COc1ccc(-c2nc3sc4c(c3c(=O)[nH]2)CCCCCC4)cc1`, 65.6%. Under `Cc1[nH]cnc1/C=C1\SC(N2CCCCC2)=NC1=O` stands 106%; under `FC(F)(F)c1ccc(-c2cnc(-c3nn[nH]n3)nc2NC2CCCCCC2)cc1`, 68.9% [50 µM]. For `N#Cc1ncc(-c2ccc(C(F)(F)F)cc2)c(NC2CCCCCC2)n1`, the growth was -1.84% (active). On to `COc1cccc(C=Nc2cc(C(C)C)c(O)cc2C)c1O`, for which the growth was 100%. For the compound `CC[C@@H](c1ccc(O)c(O)c1)[C@@H](CC)c1ccc(O)c(O)c1`, the growth is 9.03% (active). The same measure for `CC1CN(C2CCCCC2)C(=O)NC1=O` (stereo not given): 106%; for `COc1ccc(/C=C2/SC(=Nc3c(C)nn(-c4ccccc4)c3N)NC2=O)cc1`: 46.8%. In the case of `Nc1ncnc2c1CN(Cc1ccccc1)CC2`, the growth is 103%.

Take `C[C@H]1C(=O)N2c3ccccc3[C@@]3(O)C[C@@H](n4cnc5ccccc5c4=O)C(=O)N1[C@@H]23`: the growth was 104%.

In the case of `COCCCNS(=O)(=O)c1ncnc2nc[nH]c12`, the growth was 118%. Under `Cc1ccc(C(=O)Cc2ccccc2)c(O)c1` stands 102%. The same measure for `CN(C)CCCNc1nn2c(=O)c3ccccc3nc2c2ccccc12`: 29.9%. For the compound `N#Cc1c(NC(=O)c2ccco2)[n+]([O-])c2ccccc2[n+]1[O-]`, the growth is 110%. Under `O=Cc1ccccc1C(=O)O` stands 103%; under `O=C(N/N=C/c1cccc([N+](=O)[O-])c1)c1ccc(Br)o1`, 156%. Take `CN[C@@H]1C(OC2[C@H](O[C@H]3[C@H](O)[C@@H](O)[C@H](N=C(N)N)[C@@H](O)[C@@H]3N=C(N)N)OC(C)[C@]2(O)CO)OC(CO)C(O)C1O` (stereo not given in full): the growth is 114%.
